# KDM4E inh: JMJD2E (human) inhibition; B2RXH2; JMJD2E catalytic domain, FDH-coupled NADH fluorescence (FDH is formaldehyde dehydrogenase); Potency, µM (titrated, usually from 57.1 µM), inactives show at the top dose activity change, negative = inhibition, most hits filed as inhibitors; 1.6% of 230,000 active; active = well fitted inhibition curve with a large enough effect, not every such curve was filed as active; inconclusive = small, poorly fitted or top-dose-only effect, or another doubt; inactive = no such curve, though single readings can be large or run the other way;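 also: 0% = wells with enzyme and -100% = buffer wells without enzyme; nearly all actives have a fitted effect of over 50% in size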
# BLM helicase inh: inhibitors of human Bloom syndrome helicase BLM. 0.2% of 350,000 active. recombinant BLM DNA unwinding, fluorescence dequenching. AID 2528. P54132. Potency, µM (highest dose often 56.1 µM), inactives show top-dose activity change, negative = inhibition, most hits filed as inhibitors;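 also: plate controls were vehicle for no effect and no enzyme for full effect; nearly all actives have a fitted effect of over 35% in size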
# APE1 inh: APE1 (human) endonuclease inhibition. recombinant APE1, TAMRA/BHQ-2 abasic DNA cleavage fluorescence. Potency, µM (doses to about 65.8 µM), for inactives: top-dose activity change, negative = inhibition, usual class: inhibitors. 0.35% of 350,000 active;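 also: plate controls were vehicle for no effect and reference inhibitor for full effect; nearly all actives have a fitted effect of over 55% in size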
#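 APE1 at 0.75 nM preincubated 15 min at room temperature with compound. Reaction then started with 50 nM double-stranded THF-abasic substrate labelled with TAMRA/BHQ-2, and 525/598 nm fluorescence read kinetically. Activity taken as third-minus-first read difference, normalized to DMSO and NSC13755 controls.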
# L3MBTL1 inh-1: inhibitors of human L3MBTL1; 0.66% of 230,000 active; AlphaScreen L3MBTL1–H3K9me1 peptide binding; Potency, µM (series often up to 57.1 µM), for the others: at the highest dose activity, negative = inhibition, most hits filed as inhibitors; also: % is scaled to controls: 0 for no effect and ±100 for the full control effect; nearly all actives have a fitted effect of over 60% in size
#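 Read-out is AlphaScreen signal from streptavidin donor and nickel chelate acceptor beads (10 ug/mL final each) bridging L3MBTL1 (50 nM) and biotinylated K9-monomethylated H3(1-15) peptide (75 nM), after 30 min compound exposure at room temperature.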
# RECQ1 inh-1: blocks DNA unwinding by human RECQ1; Potency, µM (doses to about 57.3 µM), without a hit: at the top dose activity, negative = inhibition, actives largely listed as inhibitors; RECQ1 DNA unwinding, red fluorescence kinetic read; 0.54% of 240,000 active;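 also: plate controls were vehicle for no effect and no enzyme for full effect; nearly all actives have a fitted effect of over 30% in size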
# Target sequence (P46063 whole entry, looked up): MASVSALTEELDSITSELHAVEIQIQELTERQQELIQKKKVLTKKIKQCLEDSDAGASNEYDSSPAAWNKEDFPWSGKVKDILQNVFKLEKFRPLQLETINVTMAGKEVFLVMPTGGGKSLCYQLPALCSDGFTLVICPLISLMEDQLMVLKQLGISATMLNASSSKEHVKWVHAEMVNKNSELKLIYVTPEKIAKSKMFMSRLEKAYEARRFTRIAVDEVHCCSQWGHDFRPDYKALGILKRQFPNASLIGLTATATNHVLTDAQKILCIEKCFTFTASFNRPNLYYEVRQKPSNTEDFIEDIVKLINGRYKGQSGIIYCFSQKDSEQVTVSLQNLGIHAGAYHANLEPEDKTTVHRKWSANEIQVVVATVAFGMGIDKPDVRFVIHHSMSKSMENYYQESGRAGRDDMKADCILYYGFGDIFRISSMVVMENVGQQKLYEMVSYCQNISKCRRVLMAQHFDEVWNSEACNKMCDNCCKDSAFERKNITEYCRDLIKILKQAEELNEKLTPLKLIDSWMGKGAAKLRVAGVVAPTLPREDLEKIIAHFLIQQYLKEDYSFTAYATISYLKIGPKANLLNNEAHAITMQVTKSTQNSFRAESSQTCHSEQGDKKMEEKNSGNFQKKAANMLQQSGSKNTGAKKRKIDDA
#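 50 nM RECQ1T1 preincubated 15 min with compound in Tris pH 8.0 buffer with MgCl2, DTT, Tween-20 and 2.5 ug/ml poly(dI-dC); started with 200 nM TAMRA/BHQ-2 forked duplex and 2 mM ATP. Unwinding read as fluorescence (525/598 nm), two reads 2 h apart.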
# RECQ1 conf: confirmation of human RECQ1 helicase inhibitors | shares compounds with RECQ1 inh-1 | RECQ1 helicase DNA unwinding, fluorescence | Potency, µM (doses to about 229 µM), inactives show at the top dose activity change, negative = inhibition, hits mostly inhibitors | 28% of 610 active | AID 2708; also: % is scaled to controls: 0 for no effect and ±100 for the full control effect; nearly all actives have a fitted effect of over 45% in size
# RECQ1 inh-2: confirmation of human RECQ1 helicase inhibitors. shares compounds with RECQ1 inh-1. recombinant RECQ1 DNA unwinding, red fluorescence. Potency, µM (top dose mostly 119 µM), inactives show at the top dose activity, negative = inhibition, most hits filed as inhibitors. 15% of 1,100 active. AID 504841; also: % is scaled to controls: 0 for no effect and ±100 for the full control effect; nearly all actives have a fitted effect of over 50% in size
# L3MBTL1 inh-2: validation of human L3MBTL1 methyl-lysine binding inhibitors; shares compounds with L3MBTL1 inh-1; L3MBTL1 methyl-lysine binding inhibition, biochemical qHTS; Potency, µM, most hits filed as inhibitors; 91% of 500 active; also: nearly all actives have a fitted effect of over 70% in size
# AlphaScreen ctr2: AlphaScreen signal inhibition, L3MBTL1 hit counter-screen | shares compounds with L3MBTL1 inh-1 | AlphaScreen counterscreen, signal inhibition | Potency, µM (titrated, usually from 57.1 µM), inactives show top-dose activity change, negative = inhibition, actives largely listed as inhibitors | 500 tested, under 10 active; also: 0% is about no effect
# Starred values were filed as active, the others as inactive; i = inactive; ? = inconclusive; nt = no result given; [ ] = another dose, or the depositor's remark. Many of the other results were omitted from the sample, so hits are more common in it than they were. Unless noted, calls follow the shape of the dose curve; as a rule, active = well fitted curve in the direction sought with a large enough effect; inconclusive = small, poorly fitted or top-dose-only effect, or another doubt; inactive = no such curve, though single readings can be large; an effect the other way counts as inactive or inconclusive. Potency is read from the fitted curve at half-maximal effect.
SMILES,KDM4E inh,BLM helicase inh,APE1 inh,L3MBTL1 inh-1,RECQ1 inh-1,L3MBTL1 inh-2,AlphaScreen ctr2,others
COc1ccc(CNC(=O)/C=C\c2ccc3[nH]cc(CCN(C)C)c3c2)cc1,?,2.9%,-6.8%,nt,i,nt,nt,
O=C(c1ccc2nc(-c3ccco3)c(-c3ccco3)nc2c1)N1CCC2(CC1)OCCO2,?,28.2µM*,?,28.2µM*,12.6µM*,?,-25.6%,RECQ1 conf=17.8%[114 µM];RECQ1 inh-2=-7.3%
NCC(O)c1cccc(O)c1 (stereo not drawn),nt,1.9%,nt,nt,nt,nt,nt,
CC(C)N1C(=O)/C(=C/C=C/c2ccco2)C(=O)N(Cc2ccco2)C1=O,-28.0%,?,?,31.6µM*,10µM*,4.74*,-25.1%,
Cc1ccccc1N1C(=O)NC(=O)/C(=C\c2ccc3c(c2)CCCN3Cc2ccccc2)C1=O,-3.8%,-22.5%,-0.6%,?,3.4%,nt,nt,
CCNC(=O)NNC(=O)C1CC(c2cccnc2)=NO1 (stereo not drawn),?,-1.6%,6.5%,15.8%,i,nt,nt,
COC(=O)N1CCC2(CCCN(C)C2)CC1,nt,1.2%,8.4%,nt,i,nt,nt,
O=C1NC(=O)N(Cc2ccco2)C(=O)/C1=C/c1ccc(-c2cccc([N+](=O)[O-])c2)o1,?,?,28.2µM*,28.2µM*,?,3.36*,-21.0%,
O=C1NC(=O)N(c2cccc(Cl)c2)C(=O)/C1=C\c1ccc(Sc2nc3ccccc3[nH]2)o1,?,-12.7%,?,31.6µM*,12.6µM*,26.7*,-7.8%,
CN1CCC2(CC1)NC(=O)C1=C(CN(C)CC1)N2,-2.9%,1.6%,-1.6%,28.2µM*,8.0%,?,-0.5%,
